# Assay outcomes deposited in PubChem by several laboratories.
# EBV gp42 inh = Epstein-Barr virus gp42 inhibitors, primary screen, biochemical, uHTS, fluorescence polarization | Glycoprotein 42 (Epstein-Barr virus (strain AG876)), Q1HVG2 | Fluorescence polarization binding assay, mP read-out | inhibition, % (tested at 21.74 µM) | 220,000 tested, 0.42% active; in the data active means inhibition above about 50%
# Bcl-xL primary = inhibitors of human Bcl-xL, primary screen, biochemical, fluorescence polarization, HTS; 320,000 tested, 0.7% active; inhibition, % at 10.9 µM; Bcl-2-like protein 1 (Homo sapiens), Q07817; AID 2129, 2009; GST-Bcl-xL / FITC-Bim BH3 peptide fluorescence polarization;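 active means inhibition above the mean of all tested compounds plus 3 SD, cutoff set per campaign, cut at about 30% in these data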;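 further: inhibitors lower millipolarization by displacing the labeled peptide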
# eLon inh = inhibitors of E. coli Lon protease, primary screen, biochemical, fluorescence polarization; P0A9M0; inhibition, % at 7.94 µM; 360,000 tested, 0.42% active; purified E. coli Lon protease; in the data active means inhibition above about 13%, passing the limit was not always enough
# Target sequence (P0A9M0 whole entry, looked up): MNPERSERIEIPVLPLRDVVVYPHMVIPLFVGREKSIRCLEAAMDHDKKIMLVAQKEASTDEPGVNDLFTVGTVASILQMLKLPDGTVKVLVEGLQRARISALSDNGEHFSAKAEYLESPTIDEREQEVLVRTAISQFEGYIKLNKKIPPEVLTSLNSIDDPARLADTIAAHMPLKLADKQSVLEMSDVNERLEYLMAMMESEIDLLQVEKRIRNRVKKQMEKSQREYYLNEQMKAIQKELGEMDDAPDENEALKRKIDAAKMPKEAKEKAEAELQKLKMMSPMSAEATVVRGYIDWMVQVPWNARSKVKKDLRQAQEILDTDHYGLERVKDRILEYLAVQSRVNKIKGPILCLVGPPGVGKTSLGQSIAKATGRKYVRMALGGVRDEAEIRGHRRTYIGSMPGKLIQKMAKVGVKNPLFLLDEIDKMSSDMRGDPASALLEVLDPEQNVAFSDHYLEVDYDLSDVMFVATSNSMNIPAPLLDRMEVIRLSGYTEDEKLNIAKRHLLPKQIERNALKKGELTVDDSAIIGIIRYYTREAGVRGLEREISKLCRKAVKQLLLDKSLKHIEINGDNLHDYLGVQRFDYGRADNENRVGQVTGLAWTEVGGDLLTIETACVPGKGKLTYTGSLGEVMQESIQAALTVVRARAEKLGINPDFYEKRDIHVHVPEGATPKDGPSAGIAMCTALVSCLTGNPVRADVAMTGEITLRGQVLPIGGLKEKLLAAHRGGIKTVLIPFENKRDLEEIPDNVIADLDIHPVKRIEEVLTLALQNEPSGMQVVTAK
# GLD-1 TGE inh = GLD-1/TGE RNA complex disruptors, primary screen, biochemical, fluorescence polarization. purified GLD-1 + fluorescein TGE RNA. inhibition, % at 5.96 µM. Female germline-specific tumor suppressor gld-1 (Caenorhabditis elegans), Q17339. 320,000 tested, 0.44% active;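 active means percent inhibition above a per-plate cutoff, the plate mean of test compounds plus 3 SD, cut at about 30% in these data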
# MEX-5 binding = MEX-5 zinc finger RNA-binding disruptors – biochemical, C. elegans, fluorescence polarization, MLPCN library, primary screen; Zinc finger protein mex-5 (Caenorhabditis elegans), Q9XUB2; MEX-5/FITC-TCR2 RNA binding; stronger effect = lower value; activity score (negative = inhibition of binding), % at 10 µM; 300,000 tested, 0.38% active; AID 1832, 2009;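 active means inhibition past about -25% in most replicates, and total fluorescence under double the plate's negative control median, limit read from the data; inconclusive means replicates evenly split on the limit, or fluorescence at least double controls; inactive means too little inhibition in most replicates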
# Numbers stand for hits; . = inactive; ? = inconclusive; / = not tested or not shown. The list is not random: actives were taken first. Their share in the collection is about 1.3%.
SMILES,EBV gp42 inh,Bcl-xL primary,eLon inh,GLD-1 TGE inh,MEX-5 binding
N#C/C(=C\c1cc(O)c(O)c(O)c1)C(N)=O,.,.,.,.,-27
CCOc1cc(C2CC(=O)c3c(ccc4ccccc34)N2)ccc1O (stereo unspecified),.,.,.,.,.
CCN(CC)c1ccc2cc(S(=O)(=O)c3ccc(Cl)cc3)c(=O)oc2c1,159.2,.,.,.,.
COc1ccc(C(=O)N2CCn3c(C)ccc3C2C)cc1 (stereo unspecified),.,47,.,.,.
O=c1[nH]c(CSc2ncccn2)nc2c1cnn2-c1ccccc1,.,.,.,.,-26
Oc1oc(-c2ccccc2)nc1C=Nc1ccccc1,.,.,.,.,.
CCOC(=O)CN(C(=O)CSc1nnc(CNc2ccc(F)cc2)o1)c1ccccc1,.,.,.,.,.
N=c1c(S(=O)(=O)c2ccc(Cl)cc2)cc2c(=O)n3ccccc3nc2n1C1CCCC1,/,.,.,.,-35
COc1ccccc1-n1nnnc1SCC(=O)Nc1ccc(C)c(N)c1,/,141,.,93,.
O=C(NNC(=O)c1ccccc1[N+](=O)[O-])c1ccccn1,.,.,.,.,-29
O=C(c1cn(-c2ccccc2)nc1-c1cccnc1)N1CCN(S(=O)(=O)c2ccc(Cl)cc2)CC1,/,/,.,/,/
Cc1ccc(NC(=O)N(Cc2nc3ccccc3c(=O)[nH]2)Cc2cccs2)cc1,.,.,.,.,.
CCOC(=O)CN(C(=O)CSc1nnc(CNc2ccc(F)cc2)n1C)c1ccccc1,.,.,.,45,.
Cc1ccc(C(=O)OCc2cc(=O)n3c(C)csc3n2)s1,/,.,.,.,/
O=C1CSC(=S)N1c1ccc(F)cc1,/,.,/,.,.
O=C(O)c1c2c(nc3ccccc13)/C(=C/c1ccc(OC(F)F)cc1)CCC2,/,.,.,.,.
CCOCCCNC(=O)CCC(=O)NNc1nc2ccccc2c2nc(C)nn12,.,.,.,.,-39
COCCn1c(=O)[nH]c2cc(C(=O)NCCc3ccc(OC)c(OC)c3)ccc2c1=O,50,.,.,.,.
C=CCN1C=CC(=O)CC1,.,164,.,87,.
Cc1c(C(=O)NNC(=O)c2csc(N3CCOCC3)n2)cccc1[N+](=O)[O-],/,.,.,.,/
CCOC(=O)C1=NNC(C(=O)c2ccc(Cl)cc2)C1c1ccc(OC)cc1 (stereo unspecified),82,.,.,.,.
COc1ccc(-n2cccc2/C=C2\C(=N)N3N=C(c4ccco4)SC3=NC2=O)cc1,76,.,.,.,.
O=C(c1ccc2c(c1)OCO2)[C@@H]1[C@@H]2C(=O)N(C3CCCCC3)C(=O)[C@@H]2C2c3ccccc3C=CN21 (stereo partly specified),.,/,.,/,.
COC(=O)C1=COC(C)C2CN3CCc4c([nH]c5ccccc45)C3CC12 (stereo unspecified),.,89,.,48,.
COc1ccccc1N(CC(=O)N1CCCCC1C)S(=O)(=O)c1ccc(Cl)cc1 (stereo unspecified),/,/,.,/,/
SMILES,EBV gp42 inh,Bcl-xL primary,eLon inh,GLD-1 TGE inh,MEX-5 binding
CN1CC=C2C(C#N)=C(N)C(C#N)(C#N)[C@H](c3cccs3)[C@H]2C1,.,112,109,79,-68
CCOc1ccc(NC(=O)C(c2ccccn2)N(C(=O)CCl)c2ccc(OC)cc2)cc1 (stereo unspecified),.,.,.,.,.
Oc1ccc(Nc2ccc3ccccc3c2)cc1,/,/,.,/,/
O=C(O)c1c2c(nc3ccccc13)/C(=C/c1ccc(O)cc1)CC2,.,35.7,.,.,-29.5
Cc1ccc2c(c1)C(=O)CCN2,.,.,.,.,.
FC(F)(F)c1cnc(Nc2ccc(N3CCOCC3)cc2)c(Cl)c1,.,.,.,.,.
N=C1C(c2nc3ccccc3[nH]2)=C(O)CN1c1ccc(CC(=O)O)cc1,.,.,.,.,-84.9
O=C(O)CCCN1C(=O)/C(=C\c2ccc(-c3nc4ccccc4s3)o2)SC1=S,.,.,.,.,-56
COCC(=O)N1CCC(Oc2ccc(C(=O)N(C)CCCC3CCCC3)cc2)CC1,/,.,.,.,.
